tested on: VDR:RXRa (NR concentration 270 nM, RXRa partner concentration 90 nM); experiment: PBM binding z-score (relative to random genomic background probes); higher = stronger binding; sequences stand for … in GC…GCGATTGACAGCGTAGAATGAAGG
Description: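 Protein-binding microarray (Agilent 4x180K custom design, double-stranded 60-nt probes: 5' GC cap, 34-nt variable region, 24-nt constant primer region; full probe sequence given). Purified or IVT nuclear receptor:RXRα heterodimers (3:1 NR:RXRα, mostly 270:90 nM) or homodimers were incubated for 1 h in PBS with 2% milk and no ligand, then detected with Alexa488 antibodies. Fluorescence from o1-orientation probes (~5 replicates averaged) was converted to z-scores against 500 random hg19 background probes. Variable regions are seed direct-repeat (DR0–DR5) sites, all their single-nucleotide variants and half-site ablations.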

Point of comparison: ACTAGCAGCCCAAGGGTCACTCAAGATTAGTCCG, PBM binding z-score 2.6. Against it:
- TTACCAAGGTGCAAGGTCGTTGATGCACGCCTTG — lower, 1.92
- AGAACGAGGGCACGCTGGGTTGATAGCAGAGTAG — lower, 2.53
- TCTTGTAGATCAAGCAGGATAAGAAAGCCTGAGT — lower, 0.405
- GCGACTGGGGCATCAGCAGGTTACCAGAACTTAA — lower, -0.205
- CGAATTAGGTCAAGGACAGTGAATCTCCGCACGC — lower, 1.61
- GCATATAGATAATACAAGGTGAAAGTCCGATTGT — lower, 0.152
- CCGACTGGGGCAAAGCTTACCATACTCAGTACGA — lower, -0.585
- CAAACTAGATCAAGAGGTCAAAGTCCGCTTCCCG — higher, 4.68
- ATACCAAGGTGATCGTGAGATCGTTGATACTAAC — lower, 0.19
- TCTCGTAGATCAACAGGAGGTTAAGAAAGATCGA — lower, 0.875
- AGAATGAGGTTACCAAAGATCAGGGGAACGCTTG — lower, 1.49
- ATCTCTAAGTAAAAGTTCAGTGAATCCCGAGGAT — lower, 1.05
- TCGAGTAGGTTACCAATGGAGCATTCAGCTTTCT — lower, -0.303
- AGAACGAGGGCAATGAGTTGATAGCGCGGGTGGC — higher, 5.04
- CAGCCTAGGTCATGGCCAGTATAGGAGGAACGTT — lower, 1.84
- CGTCCCAGGTCAAGGTCAGTGAAAGAGACTCGAA — higher, 3.85
- GCGACTGGGGCAAAGCAGGTTAGCATAAGGTTGG — lower, -0.429
- ATATGTAAGTTAGCTGGGGTCATTCAGACTAGGC — higher, 5.25
- ATACCAAGGCGATCGTGAGGTCGTTGATACTAAC — lower, 1.51
- CCTTACGGGTCACGAGGTTCTAGCACGACGAGCG — higher, 6.18
- ATCGAGAGGTCGTGAGGTGAGTATACAGAAAGGC — higher, 3.3
- CCGACTGGGGCAGAAAGGCTACCATACCATCCGG — lower, -0.639
- CCTTACGGGTAACTGACAGGTTATAGCATTTGGA — lower, 0.0689
- ATATGTAGGTTACATCCGGGTCAATCAGGCTATG — higher, 3.59
- TCTAGCAGGCCAGAGGGGCACTCAAGAGGTACGG — lower, -0.288
- CAAACTAGGTCAAGTGGTCAAAGTCCGCTTCCCG — lower, 2.52
- TCTAGCTGGCCAGAGGGTCACTCAAGAGGTACGG — lower, 1.44
- TGTTGTAGATCAATAGAGGTTAAGAAAGTGCGCT — lower, 1.92
- CGTCCAAGGACAGAGAGGTCAGTGAATGCCGAGT — higher, 3.03
- CCTTACGGGTCATTCCAGGTTATAGCATCGGAGT — higher, 4.87
- TCTGCTAGGTCAACGATGTTCAGCTAATCTGCTA — lower, 1.67
- CCGACTGGGGCAAGGTTACCATGACGCACAGCCA — lower, -0.0991
- CCTGCTAGGTCAATGGTAAGCTAAAGCAGCTCGC — lower, 0.595
- ACTATTAGTTGAGACGAGGGAAACCGATAGGTTG — lower, -0.364
- TCTAGCAGGCGAGAGGGTCACTCAAGAGGTACGG — lower, 1.49
- CCGACTGGGGCAGAAAGGTTACCATTCCATCCGG — lower, 0.567
- TGAATGAGGTTAAAGATCAGGGAGCGTGGCGTCG — lower, 1.74
- TCAGACAGGTGACGGTAACTCAGGTACGCAGTCG — lower, 0.324
- TCTCGGAGGACACGTAGGTCAGAGCTTTCCAGAG — lower, 1.13

Reference: the supplement of paper PMC6555819
